Hits are enriched below; roughly 2.5% of the tested compounds scored in any of these assays.
EWS-Fli block – EWS/Fli transcriptional activity inhibition; A673 NR0B1-luciferase reporter, viability-normalised; inhibition, % at 12.6 µM; hit rate 0.67% among 350,000; AID 651661;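 active = mean inhibition of at least 50% after viability correction, with every replicate also passing that limit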;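 also: firefly luciferase signal divided by Alamar Blue viability fluorescence both relative to DMSO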
LGR2 inh – inhibitors of bursicon-induced Drosophila LGR2 receptor cAMP signaling; HEK293 LGR2, CRE-luciferase, bursicon-stimulated, 4 h; inhibition, % at 9.99 µM; hit rate 0.35% among 380,000; AID 720647;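 active = drop in luminescence signal, shown as inhibition above about 50% in the replicate tests, limit read from the data, passing the limit was not always enough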;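 also: agonist challenge used bursicon conditioned medium at about half maximal strength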
EBV LMP1 NFkB – reduces LMP1-driven NF-kappaB luciferase signal; hit rate 0.69% among 350,000; inhibition, % at 12.5 µM; LMP1-induced NF-kappaB luciferase reporter cells, luminescence; AID 504558; in the data active = inhibition above about 41%;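 also: 0% = neutral control wells and 100% = reference inhibitor control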
TWEAK Fn14 block – inhibitors of TWEAK-Fn14 interaction signaling | TWEAK-stimulated Fn14 reporter cells, luciferase luminescence, 8 h | hit rate 2% among 360,000 | inhibition, % at 10 µM | AID 1159606; in the data active = inhibition above about 50%
TROY NFkB inh – TROY signaling inhibition; Q293 LMP1-TROYcd NF-kB luciferase reporter, 4 h; inhibition, % at 10 µM; hit rate 0.98% among 360,000; AID 1347056;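 active = compounds whose plate-normalised and pattern-corrected inhibition of the luciferase reporter signal at the single screening dose is 50% or more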
DNA binder FP – DNA binding small molecules; shares compounds with EWS-Fli block; salmon sperm DNA acridine orange fluorescence polarization; AC35, µM (doses to about 68 µM), for inactives: at the highest dose activity change, negative = DNA binding; hit rate 2% among 640;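 active = fitted curve reaches a 35% signal fall AC35 below twice the sample's top valid tested dose, actives reach about 48 µM in these data; inactive = the rest, including activity in the rising direction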;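 also: lower polarization ratio signals compound binding to DNA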
Numbers without * were called inactive; · = not tested or not shown; ! = a repeat was not active.

SMILES | EWS-Fli block | LGR2 inh | EBV LMP1 NFkB | TWEAK Fn14 block | TROY NFkB inh | DNA binder FP
O=C(O)C[C@H]1C[C@@H]2c3cc(NC(=O)C4CCC4)ccc3O[C@@H]2[C@H](CO)O1 | -9 | 25 | · | · | · | ·
COCCn1c(C)cc(C2=NNC(=Nc3ccc(Cl)cc3Cl)SC2)c1C | · | · | 15 | 8 | -10 | ·
COc1ccc2c3c(n(C)c2c1)[C@H](CO)N(S(C)(=O)=O)CC31CCN(Cc2nccs2)CC1 | -2 | 3 | · | · | · | ·
C(=C\c1ccc(C2[C@H]3CNC[C@@H]2N3Cc2cncnc2)cc1)/c1ccccc1 (some centres not stated) | 1 | -6 | · | · | · | ·
C[C@H]1CN([C@@H](C)CO)C(=O)c2cc(N(C)C)ccc2O[C@@H]1CN(C)Cc1ccc(C(=O)Nc2ccccc2N)cc1 | 65* | 1 | · | · | · | -3%
CC(=NNc1ccc2ccccc2n1)c1ccccn1 | 85* | 104* | · | · | · | 8%
O=C(CS(=O)(=O)c1ccccc1)Nc1nc2ccccc2s1 | -17 | -65 | -7 | 7 | -20 | ·
N#Cc1cccc(-c2ccc(C3[C@@H]4CN(C(=O)Cc5ccncc5)C[C@H]3N4)cc2)c1 (some centres not stated) | 78*! | 5 | · | · | · | -4%
C=CCNc1nc(NCC)nc(N2CCOCC2)n1 | · | · | 3 | 6 | 14 | ·
C=C1C(=O)C=C[C@]2(C)C[C@@H]3OC(=O)[C@](C)(O)[C@H]3C[C@@H]12 | 65* | 35 | -105 | 55* | -4 | 15%
COc1cccc(C(=O)Nc2nc3ccccc3s2)c1 | -58 | -40 | -70 | 30 | -18 | ·
C[C@@H]1CN([C@@H](C)CO)C(=O)c2cc(NC(=O)c3ccccc3)ccc2O[C@@H](C)CCCCO[C@H]1CN(C)C(=O)Nc1cccc2ccccc12 | 71* | 26 | · | · | · | 5%
COc1ccc(-c2cnc3c(NC=O)cc(-c4ccccc4OC)cn23)cc1OC | 58* | -26 | · | 53* | 26 | -5%
CCCNC(=O)C[C@@H]1C[C@@H]2c3cc(NC(=O)C4CCOCC4)ccc3O[C@@H]2[C@@H](CO)O1 | -3 | 1 | · | · | · | ·
C[C@H](O)C#Cc1ccc2c(c1)O[C@H](CN(C)C(=O)C1CCC1)[C@@H](C)CN([C@@H](C)CO)S2(=O)=O | -8 | 9 | · | · | · | ·
CCCCN=C(NNc1ccc(Br)cc1)C(=O)OCC | 79* | 11 | -6 | -18 | 13 | -9%
Cc1nn(-c2ccccc2)c(N)c1-c1ccccc1 | -86 | -33 | 8 | -5 | -63 | ·
C=CCn1c(SCc2csc(C)n2)nc2sc3c(c2c1=O)CCCCC3 | · | · | -2 | 4 | 13 | ·
COc1cc(OC)cc(-c2nnc(Nc3nc4c(F)cccc4s3)o2)c1 | · | · | 1 | 0 | -2 | ·
CCOC(=O)c1c(C)[nH]c(C(=O)OCC(=O)Nc2cc(Cl)ccc2OC)c1C | · | · | -1 | -15 | 18 | ·
C[C@@H]1CN([C@@H](C)CO)S(=O)(=O)c2ccc(-c3ccncc3)cc2O[C@H]1CN(C)C(=O)c1cccc(F)c1 | 2 | 4 | · | · | · | ·
CCNC(=O)[C@@H]1[C@@H](CO)[C@@H]2Cn3c(ccc(C4=CCCCC4)c3=O)[C@H]1N2CC | · | 2 | · | · | · | -15%
S=C(NCc1ccccn1)NN=Cc1ccccn1 | -23 | -9 | 61* | 45 | 27 | ·
COc1ccc(S(=O)(=O)N(C)C[C@@H]2Oc3ccc(NC(=O)NC(C)C)cc3C(=O)N([C@H](C)CO)C[C@@H]2C)cc1 | 2 | 24 | · | · | · | ·
COc1cccc(-n2nnnc2SCC(=O)Nc2ccccc2OC)c1 | -102 | 13 | -1 | -1 | 0 | ·
SMILES | EWS-Fli block | LGR2 inh | EBV LMP1 NFkB | TWEAK Fn14 block | TROY NFkB inh | DNA binder FP
CC(C)n1c(SCC(=O)N2c3ccccc3Sc3ccccc32)nc2c1c(=O)n(C)c(=O)n2C | · | -7 | 13 | -16 | 12 | ·
COc1cccc(-c2nc3ccccc3s2)c1 | · | · | -33 | 28 | -25 | ·
C[C@H](CO)N1C[C@H](C)[C@@H](CN(C)C(=O)CCCN(C)C)OCCCC[C@H](C)Oc2ccc(NC(=O)c3ccncc3)cc2C1=O | -4 | -5 | · | · | · | ·
O=C1c2ccc3c4c(ccc(c24)C(=O)N1c1cccc(O)c1)CC3 | -3 | -25 | -1 | -72 | -46 | ·
CCOc1ccc(-c2cc(CCCC(=O)NCc3ccc(C)cc3)no2)cc1 | 61* | 19 | -3 | 3 | -27 | -9%
CNC(=O)C[C@@H]1CC[C@@H]2[C@H](COc3ccc(NC(=O)Nc4cccc(F)c4)cc3C(=O)N2C)O1 | -9 | 1 | · | · | · | ·
COc1ccc(C(=O)NCCNc2nc3cc(C)cc(C)c3cc2C#N)c(OC)c1 | 67* | 15 | · | · | · | -10%
Cc1cc(S(=O)(=O)N2CCN=C2c2ccccc2)ccc1F | · | · | 2 | -4 | -3 | ·
O=C1C(=Cc2ccccc2Cl)CCc2ccccc21 | -6 | 10 | · | 58* | 19 | ·
COc1ccc(N2CCN(S(=O)(=O)c3cccc4cccnc34)CC2)cc1 | 1 | -15 | 0 | 3 | -3 | ·
Cc1noc(C)c1NC(=O)N(C)C[C@@H]1Oc2ccc(NS(=O)(=O)c3ccc(F)cc3)cc2CC(=O)N([C@@H](C)CO)C[C@@H]1C | -8 | -16 | · | · | · | ·
NC(Cc1ccc(C(F)(F)F)cc1)c1csc(NC(=O)Nc2ccccc2Cc2ccccc2)n1 (configuration not stated) | 56* | 0 | · | 22 | -12 | -9%
O=C(NCc1ccccn1)c1ccc(CNS(=O)(=O)c2cccc(Cl)c2)cc1 | 58* | -9 | 3 | -6 | 9 | -15%
C[C@@H]1CN([C@H](C)CO)C(=O)c2cc(NC(=O)CCCCCC(=O)Nc3ccccc3N)ccc2O[C@@H]1CN(C)Cc1ccc(Cl)c(Cl)c1 | 69* | 14 | · | · | · | -1%
COc1ccc(C(=O)Nc2cccc(C(=O)N/N=C/c3ccc(OC)cc3OC)c2)cc1 | 54* | -4 | 67* | 22 | -26 | 8%
CC(C)Oc1ccc(Br)cc1C(=O)N/N=C/c1c[nH]c2ccccc12 | 53* | -9 | -5 | 13 | 7 | -1%
COCc1cc(C)nc2sc(C(=O)NCCO)c(-n3cccc3)c12 | 61* | -18 | -1 | 10 | -6 | -14%
O=C(C1CCCC1)N1[C@H](CO)[C@H](c2ccccc2)C12CN(CCC(F)(F)F)C2 | 5 | -14 | · | · | · | ·
COC(=O)C[C@@H]1CC[C@@H]2[C@@H](COc3ccc(NC(=O)Nc4ccccc4C)cc3C(=O)N2C)O1 | 66* | -5 | · | · | · | -13%
C[C@@H]1CN([C@@H](C)CO)S(=O)(=O)c2ccc(C#CC(C)(C)O)cc2O[C@H]1CN(C)Cc1ccc(-c2ccccc2)cc1 | 75* | -5 | · | · | · | -3%
COc1ccc(OC)c(-c2oc3ccccc3c(=O)c2O)c1 | · | · | -7 | -37 | -9 | ·

Source: PubChem BioAssay (several laboratories)
